USP2a inhib = inhibitors of human ubiquitin-specific protease USP2a | USP2a enzymatic assay, qHTS inhibition | Potency, µM (doses to about 38.3 µM), for inactives: top-dose activity change, negative = inhibition, most hits filed as inhibitors | 60,000 compounds, 0.1% hits; also: potency is read from the fitted curve at half-maximal effect; nearly all actives have a fitted effect of over 60% in size
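Inhibition is measured in a cell-free coupled assay with 20 nM USP2 core, 20 nM Ub-PLA2 and 20 uM NBD C6-HPC, 2.5 h incubation. Activity normalized to NEM control.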
YjeE inh = inhibitors of E. coli YjeE (TsaE) | 71,000 compounds, 0.05% hits | purified YjeE enzyme, qHTS inhibition assay | Potency, µM | P0AF67
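Purified YjeE (10 uM) with BODIPY Texas Red-labeled ADP probe (2 uM); compounds pin-transferred, 15 min at room temperature. Binding inhibition read as decreased fluorescence polarization; ADP titration as control.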
UbGFP stabilizer = inhibits proteasome, raising ubiquitin-GFP reporter fluorescence; Potency, µM (series often up to 45.9 µM), for inactives: at the highest dose activation (GFP accumulation), hits mostly activators; AID 526; 67,000 tested, under 10 active; Ubiquitin-GFP reporter cells, proteasome inhibition, GFP fluorescence; response scale: untreated = 0%, 10 µM MG-132 = 100%; active = well fitted activation curve with a large enough effect, not every such curve was filed as active; also: potency is read from the fitted curve at half-maximal effect
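U2OS Ub(G76V)-GFP reporter; O/N plating, 0.5% FBS; cpd 46 uM–2.9 nM, 4 h, 37 °C; GFP+ cell count, 488/515 nm; norm. to basal vs 10 uM MG-132; CRC fit.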
BRCT PPI red = BRCT-phosphoprotein interaction inhibition (red fluorophore) | AID 892 | Potency, µM (doses to about 76.9 µM), for the others: top-dose activity change, negative = inhibition, most hits filed as inhibitors | 75,000 compounds, 0.03% hits | BRCT-phosphopeptide binding, red fluorescence polarization; also: % is scaled to controls: 0 for no effect and ±100 for the full control effect
Target sequence (P38398 whole entry, looked up): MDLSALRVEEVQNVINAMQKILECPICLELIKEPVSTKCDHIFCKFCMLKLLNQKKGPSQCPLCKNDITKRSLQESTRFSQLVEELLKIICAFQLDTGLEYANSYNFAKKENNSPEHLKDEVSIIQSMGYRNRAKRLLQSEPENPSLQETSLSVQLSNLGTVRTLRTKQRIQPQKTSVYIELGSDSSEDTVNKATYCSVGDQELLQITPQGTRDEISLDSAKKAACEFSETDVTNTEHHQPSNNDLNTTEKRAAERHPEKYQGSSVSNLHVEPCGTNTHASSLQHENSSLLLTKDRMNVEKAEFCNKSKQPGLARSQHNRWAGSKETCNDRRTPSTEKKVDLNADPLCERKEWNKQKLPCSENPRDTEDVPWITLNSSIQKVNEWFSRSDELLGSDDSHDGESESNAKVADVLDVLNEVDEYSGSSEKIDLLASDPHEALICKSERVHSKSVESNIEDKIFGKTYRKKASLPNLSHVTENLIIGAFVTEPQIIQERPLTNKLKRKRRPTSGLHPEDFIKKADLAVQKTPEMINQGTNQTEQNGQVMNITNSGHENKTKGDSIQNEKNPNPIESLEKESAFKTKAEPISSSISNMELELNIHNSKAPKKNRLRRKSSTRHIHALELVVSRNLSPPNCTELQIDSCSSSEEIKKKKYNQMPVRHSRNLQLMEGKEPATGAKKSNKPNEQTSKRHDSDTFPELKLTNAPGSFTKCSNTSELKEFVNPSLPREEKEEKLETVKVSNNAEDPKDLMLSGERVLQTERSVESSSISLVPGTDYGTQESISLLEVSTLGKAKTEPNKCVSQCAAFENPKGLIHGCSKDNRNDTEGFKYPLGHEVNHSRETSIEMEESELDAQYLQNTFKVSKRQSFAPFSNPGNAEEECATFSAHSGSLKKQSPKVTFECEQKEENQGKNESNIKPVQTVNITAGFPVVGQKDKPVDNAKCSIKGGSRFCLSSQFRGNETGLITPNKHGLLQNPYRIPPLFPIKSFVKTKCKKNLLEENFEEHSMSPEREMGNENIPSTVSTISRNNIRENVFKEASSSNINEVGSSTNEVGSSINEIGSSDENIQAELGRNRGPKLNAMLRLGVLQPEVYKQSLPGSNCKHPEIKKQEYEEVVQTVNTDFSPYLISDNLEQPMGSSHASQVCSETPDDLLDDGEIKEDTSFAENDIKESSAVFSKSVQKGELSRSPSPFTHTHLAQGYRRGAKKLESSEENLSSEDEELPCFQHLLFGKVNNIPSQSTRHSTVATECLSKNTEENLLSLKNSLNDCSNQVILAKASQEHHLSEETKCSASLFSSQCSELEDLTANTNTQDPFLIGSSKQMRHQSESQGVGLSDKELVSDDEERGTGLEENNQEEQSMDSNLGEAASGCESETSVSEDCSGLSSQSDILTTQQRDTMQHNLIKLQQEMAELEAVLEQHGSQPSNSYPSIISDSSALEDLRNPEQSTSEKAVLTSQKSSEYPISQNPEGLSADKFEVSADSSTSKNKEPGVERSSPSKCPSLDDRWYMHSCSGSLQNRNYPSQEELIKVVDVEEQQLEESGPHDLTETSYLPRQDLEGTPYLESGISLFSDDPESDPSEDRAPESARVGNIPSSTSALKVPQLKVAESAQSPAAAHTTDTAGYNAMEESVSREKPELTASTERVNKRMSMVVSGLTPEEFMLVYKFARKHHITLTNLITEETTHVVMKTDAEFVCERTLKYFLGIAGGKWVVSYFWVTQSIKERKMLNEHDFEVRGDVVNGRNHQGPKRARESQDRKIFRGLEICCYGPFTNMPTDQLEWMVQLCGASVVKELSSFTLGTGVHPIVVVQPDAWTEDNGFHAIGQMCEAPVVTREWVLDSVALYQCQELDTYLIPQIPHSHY
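Rhodamine-labelled pBACH1 10-mer (100 nM) bound to BRCT domain (100 nM) at pH 7.3; compounds incubated 12 min room temperature, polarization read. Free peptide defines full inhibition; unlabelled decapeptide titrated as control.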
Hsp90 Hop PPI = changes Hsp90-Hop TPR2A binding signal, up or down. AlphaScreen TPR2A-His6 binding biotin-Hsp90 C-terminal peptide. Potency, µM (doses to about 57 µM), for the others: top-dose activity change, negative = inhibition. 71,000 compounds, 0.44% hits; active = well fitted curve in either direction with a large enough effect; also: potency is read from the fitted curve at half-maximal effect; % is scaled to controls: 0 for no effect and ±100 for the full control effect
BRCT PPI green = inhibitors of human BRCA1 BRCT-phosphoprotein interaction (green fluorophore) | P38398 | BRCA1 BRCT-phosphopeptide binding, green fluorescence polarization | AID 875 | 75,000 compounds, 0.05% hits | Potency, µM (titrated, usually from 76.9 µM), inactives show at the highest dose activity change, negative = inhibition, usual class: inhibitors;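 also: potency is read from the fitted curve at half-maximal effect; plate controls were peptide without protein for full effect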
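Fluorescence polarization: His-tagged BRCT (~35 kDa BRCA1 C-terminus, 250 nM) bound to 100 nM fluorescein-labeled phosphorylated 10-aa BACH1 peptide, pH 7.3 phosphate buffer with DTT and Tween 20. Compounds incubated 12 min at room temperature; inhibition read as lowered polarization.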
Hsp90 TPR2A CRC = confirmation and counter-screen of Hsp90 TPR2A co-chaperone interaction disrupters; 45 compounds, 100% hits; AlphaScreen TPR2A-His6 / biotin-Hsp90 peptide binding; AID 632; shares compounds with Hsp90 Hop PPI; activity, negative = inhibition, % at 40 µM or 46 µM, hits read low;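 active = compound lowering the Hsp90 and TPR2A binding signal, whether or not the linker counterscreen also flagged it as an artifact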
* = called active by the depositor; i = inactive; ? = inconclusive; . = no result given; [ ] = remark or other dose. Hits are enriched below; roughly 0.47% of the tested compounds scored in any of these assays. Unless noted, calls follow the shape of the dose curve; as a rule, active = well fitted curve in the direction sought with a large enough effect; inconclusive = small, poorly fitted or top-dose-only effect, or another doubt; inactive = no such curve, though single readings can be large; an effect the other way counts as inactive or inconclusive.

SMILES | USP2a inhib | YjeE inh | UbGFP stabilizer | BRCT PPI red | Hsp90 Hop PPI | BRCT PPI green | Hsp90 TPR2A CRC
CC1=CC(C#N)(C#N)C(C#N)(C#N)C(c2ccccc2)N1 (stereo not drawn) | 2% | 50µM* | -1% | -17% | 3.2µM* | -6% | .
O=c1cc(-c2ccccc2)oc2cc(O)c(O)c(O)c12 | 15% | i | -5% | -4% | ? | -3% | .
C[C@@H](NC(=O)/C(C#N)=C/c1ccc(O)c(O)c1)c1ccccc1 | -14% | i | -4% | -1% | -16% | -2% | .
CNC(=O)[C@H](C)/C=C(\c1cccnc1)C(NC(=O)OCc1ccccc1)c1ccc(C(=O)OC)cc1 (stereo partly drawn) | . | i | . | 1% | -1% | -2% | .
CN(C)c1ncc2nc(-c3ccccc3)c(=O)n(C)c2n1 | 28% | i | 9% | 0% | 13µM* | 0% | .
COc1ccc(C(=O)COC(=O)CN2CC(=O)Oc3ccccc32)cc1Br | 38% | i | 5% | -3% | 6.3µM* | 4% | .
CCOC(=O)c1cnc(N(C)C)nc1SC(=N)N | . | i | 3%[9.17 µM] | -2%[15.4 µM] | -1%[11 µM] | -1%[15.4 µM] | .
Cc1cc(=O)cc2oc3cc(N)c(-c4c(C)cc(O)cc4O)c(C)c3nc1-2 | . | . | . | ? | . | -14% | .
COC(=O)[C@@H]1[C@@H](O)[C@]2(O)c3ccccc3O[C@]2(c2ccccc2)[C@H]1c1ccccc1 | . | . | . | 0%[15.4 µM] | . | 0%[15.4 µM] | .
N#C[C@@H](Cc1ccc(O)c(O)c1)C(=O)N1CCc2ccccc21 | 0% | i | -6% | 1% | 6.3µM* | -4% | .
